# In PubChem BioAssay (Tox21):
# Records with an inconclusive call do not appear. Where a call stands in place of a potency, no number is given. Activity calls are given as the source filed them. The call rests on the fitted dose curve; in most records, active means well fitted inhibition curve with a large enough effect in the repeat runs; inconclusive means weak or mixed curves; inactive means flat fitted curve, though single readings scatter.
# Target: Voltage-gated inwardly rectifying potassium channel KCNH2 (Homo sapiens) (UniProt Q12809)
# Experiment: Human Ether-a-go-go-Related Gene (hERG) channel small molecule antagonists: fluorescence cell-based qHTS assay (AID 1671200); further: nearly all actives have a fitted effect of over 50% in size
# Details: hERG-U2OS cells, FluxOR thallium flux fluorescence; series mostly up to 76.8 µM
# How it was run: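 Read-out: thallium influx as a surrogate for potassium, tracked as fluorescence (480 nm ex/540 nm em) every second for 2 min after Stimulus Buffer addition in dye-loaded hERG-U2OS cells.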
# Potency means the concentration at half of the fitted maximal effect.
# Sequence of Voltage-gated inwardly rectifying potassium channel KCNH2 (Homo sapiens) (Q12809 whole entry, looked up): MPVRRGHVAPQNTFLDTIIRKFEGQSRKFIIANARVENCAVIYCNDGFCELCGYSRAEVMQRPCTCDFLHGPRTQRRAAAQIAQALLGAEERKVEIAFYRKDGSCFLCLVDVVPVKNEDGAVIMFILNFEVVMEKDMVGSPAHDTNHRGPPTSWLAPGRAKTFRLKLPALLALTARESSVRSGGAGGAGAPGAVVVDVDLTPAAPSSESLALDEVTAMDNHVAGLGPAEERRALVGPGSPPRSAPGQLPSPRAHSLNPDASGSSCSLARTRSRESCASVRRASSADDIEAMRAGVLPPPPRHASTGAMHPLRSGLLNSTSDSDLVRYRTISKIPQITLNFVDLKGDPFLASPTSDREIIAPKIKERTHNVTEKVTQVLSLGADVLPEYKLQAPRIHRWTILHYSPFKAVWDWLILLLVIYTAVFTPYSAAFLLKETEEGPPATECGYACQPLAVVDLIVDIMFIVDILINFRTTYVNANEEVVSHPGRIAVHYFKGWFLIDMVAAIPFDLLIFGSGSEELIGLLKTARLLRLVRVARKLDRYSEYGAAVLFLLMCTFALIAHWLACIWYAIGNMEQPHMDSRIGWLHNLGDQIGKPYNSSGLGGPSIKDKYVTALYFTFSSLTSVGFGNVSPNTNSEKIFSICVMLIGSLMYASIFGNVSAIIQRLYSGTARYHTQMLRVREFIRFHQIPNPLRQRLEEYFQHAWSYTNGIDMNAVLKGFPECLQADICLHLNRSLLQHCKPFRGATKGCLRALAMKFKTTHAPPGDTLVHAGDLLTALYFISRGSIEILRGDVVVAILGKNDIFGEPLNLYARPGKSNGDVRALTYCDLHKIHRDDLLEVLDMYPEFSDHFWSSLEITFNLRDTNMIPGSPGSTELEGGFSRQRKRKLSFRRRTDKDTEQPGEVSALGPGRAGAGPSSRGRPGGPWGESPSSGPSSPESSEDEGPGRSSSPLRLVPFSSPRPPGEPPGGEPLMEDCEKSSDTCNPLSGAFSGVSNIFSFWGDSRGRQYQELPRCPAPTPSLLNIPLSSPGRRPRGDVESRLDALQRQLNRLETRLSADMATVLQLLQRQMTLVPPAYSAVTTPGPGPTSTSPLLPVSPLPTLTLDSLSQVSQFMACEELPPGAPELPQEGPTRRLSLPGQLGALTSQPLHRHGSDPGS
row,SMILES,Potency
1,Cc1cccc2c1ccc1ccccc12,inactive
2,Cc1ccc2n[nH]nc2c1,inactive
3,CC(C=O)c1ccccc1 (stereo not drawn),inactive
4,CCc1cccc(C)c1N(C(=O)CS(=O)(=O)O)C(C)COC (stereo not drawn),inactive
5,O=C(CCCCCCCCc1cccnc1)N1CCC(C=C(c2ccccc2)c2ccccc2)CC1,6.92 µM (active)
6,O=C1c2ccccc2C(=O)c2c(Cl)cccc21,inactive
7,O=C1OCc2ccccc21,inactive
8,Oc1cccc2c(O)cccc12,inactive
9,CCN(CC)c1ccc(C=O)c(O)c1,inactive
10,Cc1ccc(C=O)cc1,inactive
11,COCCC(=O)OC,inactive
12,CC/C=C(\C)C=O,inactive
13,CCOC=C(C(=O)OCC)C(=O)OCC,inactive
14,Nc1ccc(F)c([N+](=O)[O-])c1,inactive
15,N#Cc1nc(Cl)c(Cl)c(Cl)c1Cl,inactive
16,Oc1ccc2c(c1)CCC2,inactive
17,c1ccc(-c2nc3ccccc3[nH]2)cc1,inactive

row,SMILES,Potency
1,CCCCCCCCc1ccc(Nc2ccc(CCCCCCCC)cc2)cc1,inactive
2,Cc1cc(C)c(O)c(C(C)(C)C)c1,inactive
3,CC1=CC[C@@H](C(C)(C)O)CC1,inactive
4,Cc1ccc(C2OC[C@@H]3OC(c4ccc(C)cc4)O[C@H]([C@H](O)CO)[C@@H]3O2)cc1 (stereo partly drawn),inactive
5,Cc1cccc(C)c1C,inactive
6,CC(CC(C)(C)C)CC(C)(C)CC(C)(C)C (stereo not drawn),inactive
7,Brc1cc(Br)cc(Br)c1,inactive
8,c1ccc2occc2c1,inactive
9,CCC(=O)OC/C=C(\C)CCC=C(C)C,inactive
10,Nc1ccc2c(S(=O)(=O)O)cccc2c1S(=O)(=O)O,inactive
11,CC(C)(C)c1cc(CCC(=O)OCCSCCOC(=O)CCc2cc(C(C)(C)C)c(O)c(C(C)(C)C)c2)cc(C(C)(C)C)c1O,inactive
12,C/C(=C\c1ccc(C(=O)O)cc1)c1ccc2c(c1)C(C)(C)CCC2(C)C,inactive
13,CCCCCCCCCCCC(=O)Cl,inactive
14,CCn1c2ccccc2c2ccccc21,inactive
15,CCCCCCCCCCCCN1CCCC1=O,inactive
16,NC(=O)c1ccccc1Cl,inactive
